As a reminder, the AC50 is the midpoint of the concentration-response curve, whichever way the signal moves.

We go through 14 molecules from PubChem BioAssay (EPA / NIEHS).

Assay [1] is described as follows: Tanguay_ZF_120hpf_AXIS_legacy: (Legacy) Oregon State University Tanguay Lab 120 Hour Post-fertilization zebrafish Assay for Body Axis Malformation (AID 2283635).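 As to AC50: potency for an increased fraction of larvae scored with body axis malformation.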 In short, it runs like this:
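Each dechorionated embryo was exposed alone from 6 hpf, with DMSO at 0.64% (vol/vol) and trimethyltin chloride 5 uM as positive control. Axis malformation was recorded at 120 hpf unless the embryo had died.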

A short description of assay [2]: Tanguay_ZF_120hpf_EYE_legacy: (Legacy) Oregon State University Tanguay Lab 120 Hour Post-fertilization zebrafish Assay for Eye Malformation (AID 2283636).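 Also: binary presence or absence of eye malformation scored by brightfield in 120 hpf larvae.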 In outline: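 Dechorionated Tropical 5D zebrafish embryos, one per well from 6 hpf, static exposure to 120 hpf at 28C, 0.64% DMSO. Eye malformation scored present/absent by brightfield; dead embryos not scored.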

The nature of assay [3]: Tanguay_ZF_120hpf_SNOU_legacy: (Legacy) Oregon State University Tanguay Lab 120 Hour Post-fertilization zebrafish Assay for Snout Malformation (AID 2283637). In outline: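 Dechorionated tropical 5D wild-type zebrafish embryos exposed statically from 6 to 120 hpf at 28C, one per well, in 0.64% DMSO. Snout malformation scored as present/absent by brightfield at 120 hpf; dead embryos not scored.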

Assay [4] is described as follows: Tanguay_ZF_120hpf_JAW_legacy: (Legacy) Oregon State University Tanguay Lab 120 Hour Post-fertilization zebrafish Assay for Jaw Malformation (AID 2283638).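 As to AC50: active means more embryos with jaw malformation than DMSO controls.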 In short, it runs like this: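 Wild-type 5D embryos, chorion removed at 4 hpf, dosed singly from 6 hpf; 28C static, sealed, foil-covered, to 120 hpf. Endpoint: jaw defect yes/no (brightfield); mortality excludes scoring.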

Assay [5] is described as follows: Tanguay_ZF_120hpf_OTIC_legacy: (Legacy) Oregon State University Tanguay Lab 120 Hour Post-fertilization zebrafish Assay for Otic Vesicle Malformation (AID 2283639). In short, it runs like this:
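Otic vesicle malformation is read as a yes/no morphology call at 120 hpf. Exposure is static at 28C with 0.64% (vol/vol) DMSO; embryos that die are excluded from non-mortality endpoints.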

Assay [6] is described as follows: Tanguay_ZF_120hpf_PE_legacy: (Legacy) Oregon State University Tanguay Lab 120 Hour Post-fertilization zebrafish Assay for Pericardial Edema (AID 2283640).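 As to AC50: potency for increased incidence of pericardial edema versus DMSO baseline.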 In short, it runs like this: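 Zebrafish larvae are exposed from early development to 120 hpf at 28C, with 0.64% DMSO final. Each surviving larva receives a yes/no pericardial edema call by brightfield imaging, analysed relative to the DMSO baseline.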

Assay [7] in a line: Tanguay_ZF_120hpf_SOMI_legacy: (Legacy) Oregon State University Tanguay Lab 120 Hour Post-fertilization zebrafish Assay for Somite Malformation (AID 2283647). In outline:
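Somitogenesis defects are recorded as binary calls in whole larvae at 120 hpf after continuous static chemical exposure starting at 6 hpf in dechorionated 5D embryos. DMSO serves as negative control and baseline.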

Assay [8] is described as follows: Tanguay_ZF_120hpf_PFIN_legacy: (Legacy) Oregon State University Tanguay Lab 120 Hour Post-fertilization zebrafish Assay for Pectoral Fin Malformation (AID 2283648).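 Also: each larva judged yes or no for fin defect by brightfield with dead larvae skipped.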 In outline:
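Dechorionated Tropical 5D wild-type zebrafish embryos, one per well, statically exposed from 6 to 120 hpf at 28C with 0.64% DMSO final. Pectoral fin malformation scored present/absent by brightfield at 120 hpf; not scored in dead embryos.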

Assay [9] is described as follows: Tanguay_ZF_120hpf_CFIN_legacy: (Legacy) Oregon State University Tanguay Lab 120 Hour Post-fertilization zebrafish Assay for Caudal Fin Malformation (AID 2283649). In outline: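 Single dechorionated 5D wild-type embryos are dosed at 6 hpf (final DMSO 0.64%) and held statically at 28C. Caudal fin malformation is recorded as present or absent at 120 hpf under brightfield, excluding dead embryos.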

Assay [10] is described as follows: Tanguay_ZF_120hpf_PIG_legacy: (Legacy) Oregon State University Tanguay Lab 120 Hour Post-fertilization zebrafish Assay for Pigmentation Malformation (AID 2283650). In short, it runs like this: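 Dechorionated Tropical 5D wild-type embryos, one per well from 6 hpf, statically exposed at 28C in the dark until 120 hpf, 0.64% DMSO final. Pigmentation scored present/absent by brightfield microscopy; dead embryos not scored; fitted versus DMSO.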

Read-out in assay [11]: solute carrier (SLC22A6), SLC22A6 (gene 9356)
Put plainly: LTEA_HepaRG_SLC22A6: Life Technologies and Expression Analysis (LTEA) Assay for solute carrier (SLC22A6) using HepaRG (AID 2283653; active = hit-call score of the fitted dose curve at least 0.9, where 1 is the maximum; inactive = score below 0.9). The settings on record: mRNA level, 48 h; actives raise or lower the signal. In outline: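 Gene-expression endpoint in HepaRG hepatic cells: duplicate 8-point concentration-response, highest 100 uM, 48 h treatment in serum-free medium with 0.5% DMSO. SLC22A6 expression measured by qRT-PCR, normalised to ACTB/GAPDH/POLR2A.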

Assay [12] is described as follows: Tanguay_ZF_120hpf_SWIM_legacy: (Legacy) Oregon State University Tanguay Lab 120 Hour Post-fertilization zebrafish Assay for Swim Bladder Malformation (AID 2283654).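 Also: swim bladder malformation in each larva scored yes or no under brightfield.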 In outline: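 Dechorionated wild-type Tropical 5D zebrafish embryos, one per well from 6 hpf, were statically exposed at 28C until 120 hpf in 0.64% DMSO. Swim bladder malformation scored as present/absent by brightfield microscopy; not scored in dead larvae.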

Assay [13] can be described thus: Tanguay_ZF_120hpf_TRUN_legacy: (Legacy) Oregon State University Tanguay Lab 120 Hour Post-fertilization zebrafish Assay for Truncated Body (AID 2283655). In outline:
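Single dechorionated zebrafish embryos received test chemical from 6 hpf in 0.64% DMSO, kept at 28C. At 120 hpf, brightfield inspection noted any truncated body.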

Read-out in assay [14]: matrix metalloproteinase-1 (MMP1), MMP1 (gene 4312)
Put plainly: LTEA_HepaRG_MMP1: Life Technologies and Expression Analysis (LTEA) Assay for matrix metalloproteinase-1 (MMP1) using HepaRG (AID 2283658; active = hit-call score of the fitted dose curve at least 0.9, where 1 is the maximum; inactive = score below 0.9). The note with it: mRNA level, 48 h; actives raise or lower the signal. In outline: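 In this screen, human liver HepaRG cultures receive each chemical in duplicate for 48 h (top 100 uM, 0.5% DMSO). MMP1 expression is then quantified by TaqMan qRT-PCR with ACTB/GAPDH/POLR2A normalization.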

Read-out in assay [15]: Broad substrate specificity ATP-binding cassette transporter ABCG2 (Homo sapiens) (UniProt Q9UNQ0)
Put plainly: CLD_ABCG2_6hr: CellzDirect (CLD) Gene Expression Assay for ABC Transporter (ABCG2) at 6 hours (AID 2283660). In short, it runs like this: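 Primary human hepatocytes dosed daily with chemicals at multiple concentrations (0.2% DMSO vehicle), harvested 6 h after dosing. ABCG2 mRNA induction read by quantitative nuclease protection assay (qNPA) chemiluminescence; gain of signal fitted against DMSO baseline.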

Assay [16] is described as follows: Tanguay_ZF_120hpf_BRAI_legacy: (Legacy) Oregon State University Tanguay Lab 120 Hour Post-fertilization zebrafish Assay for Brain Malformation (AID 2283641). In short, it runs like this: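 Static exposure of staged wild-type embryos until 120 hpf, kept at 28C with light excluded and final DMSO of 0.64% (vol/vol). Presence or absence of brain malformation was noted under brightfield; mortality precluded scoring.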

Assay [17] is described as follows: Tanguay_ZF_120hpf_CIRC_legacy: (Legacy) Oregon State University Tanguay Lab 120 Hour Post-fertilization zebrafish Assay for Circulatory Malformation (AID 2283651). In short, it runs like this: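 Using wild-type Tropical 5D zebrafish, we exposed dechorionated embryos from 6 to 120 hpf in embryo medium with 0.64% DMSO. Circulatory defects were scored as present or absent; 5uM trimethyltin chloride served as positive control.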

Assay [18] is described as follows: Tanguay_ZF_120hpf_NC_legacy: (Legacy) Oregon State University Tanguay Lab 120 Hour Post-fertilization zebrafish Assay for Notochord and Tail Malformation (AID 2283656). In outline: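 Dechorionated 5D zebrafish, 1/well from 6 hpf; static exposure to 120 hpf, 28C, sealed, dark; final DMSO 0.64% v/v. NC scored binary (present/absent); dead embryos not scored. Fit vs DMSO baseline, gain direction.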

Read-out in assay [19]: ABC Transporter (ABCB1), ABCB1 (gene 5243)
Put plainly: CLD_ABCB1_6hr: CellzDirect (CLD) Gene Expression Assay for ABC Transporter (ABCB1) at 6 hours (AID 2283659).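 Also: hits raise ABCB1 transcript above the DMSO vehicle baseline.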 In short, it runs like this: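 Primary human hepatocytes (two donor preparations) dosed daily for two days with chemicals at multiple concentrations, 0.2% DMSO vehicle; harvested 6 h post-dose. ABCB1 mRNA induction quantified by qNPA chemiluminescence; gain-of-signal fitted versus DMSO.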

“And” between values parts separate entries of the source, which are not always exact repeats. Identical values can stand only once. Results filed as inconclusive are left out. Some structures have more than one record in an assay (separate samples or runs), and their calls can disagree. The source made the active and inactive calls. The calls were made as follows, unless noted: active = hit-call score of the fitted dose curve at least 0.9, where 1 is the maximum; inconclusive = response in the unintended direction; inactive = score below 0.9.

Chain of Broad substrate specificity ATP-binding cassette transporter ABCG2 (Homo sapiens) (Q9UNQ0 whole entry, looked up): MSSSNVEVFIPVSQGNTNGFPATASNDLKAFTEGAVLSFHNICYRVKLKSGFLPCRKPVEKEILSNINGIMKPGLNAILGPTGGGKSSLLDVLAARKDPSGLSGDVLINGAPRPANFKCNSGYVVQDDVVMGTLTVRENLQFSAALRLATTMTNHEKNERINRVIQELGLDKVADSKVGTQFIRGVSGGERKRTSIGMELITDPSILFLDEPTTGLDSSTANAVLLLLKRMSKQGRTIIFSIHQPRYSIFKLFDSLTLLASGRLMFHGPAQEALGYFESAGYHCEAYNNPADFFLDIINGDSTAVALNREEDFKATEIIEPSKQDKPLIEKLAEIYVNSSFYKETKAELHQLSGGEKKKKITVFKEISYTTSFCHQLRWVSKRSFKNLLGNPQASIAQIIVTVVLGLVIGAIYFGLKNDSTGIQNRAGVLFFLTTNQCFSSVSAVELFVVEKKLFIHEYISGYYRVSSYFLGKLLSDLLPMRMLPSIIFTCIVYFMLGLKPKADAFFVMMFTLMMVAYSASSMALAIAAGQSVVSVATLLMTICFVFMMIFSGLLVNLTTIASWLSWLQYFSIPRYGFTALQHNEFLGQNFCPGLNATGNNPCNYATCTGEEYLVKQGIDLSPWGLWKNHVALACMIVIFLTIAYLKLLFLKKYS

Turning to `CCC(C)Nc1c([N+](=O)[O-])cc(C(C)(C)C)cc1[N+](=O)[O-]` (configuration not stated), the molecule was called inactive in assay [1], in assay [2], in assay [3], in assay [4], in assay [5] and in assay [6]. Besides, the molecule was called inactive in [7], in assay [8], in assay [9], in assay [10], in assay [11] and in assay [12]. In addition, the molecule was classed as inactive in assay [13], in assay [14] and in [15].
Take `O=C(O)C(F)(F)C(F)(F)C(F)(F)C(F)(F)C(F)(F)C(F)(F)C(F)(F)F`: the result in [1], in [2], in assay [4], in [5], in [6] and in assay [16] was inactive. In addition, the molecule was called inactive in assay [7], in assay [8], in assay [9], in assay [10], in [17] and in [12]. Besides, the molecule was classed as inactive in assay [13], in [18] and in assay [15].
As for `CC(C)(C)C(O)C(Oc1ccc(Cl)cc1)n1cncn1` (configuration not stated), the AC50 in assay [1] was 40.7 µM (active) and 31.9 µM (active) and 48.1 µM (active); in assay [2], 43.8 µM (active) and 32.4 µM (active) and 39.9 µM (active); in assay [4] it was 32 µM (active) and 51.8 µM (active); in [5], 46.2 µM (active) and 33 µM (active) and 45.3 µM (active); in assay [6] it was 47.5 µM (active) and 32.6 µM (active) and 43.3 µM (active); in [16] it was 49.8 µM (active) and 33.6 µM (active) and 48.3 µM (active). Moreover, the AC50 in assay [7] was 46 µM (active); in [8] it was 47.2 µM (active) and 33.2 µM (active) and 39.7 µM (active); in assay [9], 40.7 µM (active); in [10], 44.2 µM (active) and 47.8 µM (active); in assay [17], 40.6 µM (active); in [12], 47.1 µM (active). Moreover, in assay [13], the AC50 was 32.2 µM (active) and 47.2 µM (active). Besides, the outcome in assay [4], in assay [7], in assay [9], in assay [10], in assay [17] and in assay [12] was inactive. Moreover, the call in assay [13], in assay [18] and in assay [15] was inactive.
Regarding `O=C(Nc1ccccc1)Nc1cnns1`, the molecule was called inactive in assay [1], in [2], in [4], in assay [5], in assay [6] and in assay [16]. The result in assay [7], in assay [8], in assay [9], in assay [10], in assay [17] and in assay [13] was inactive. Further, the molecule was classed as inactive in assay [18].
For `CCS(=O)(=O)c1cccnc1S(=O)(=O)NC(=O)Nc1nc(OC)cc(OC)n1`, the outcome in [19] and in assay [15] was inactive.
For `Cc1[nH]c(=O)n(C(C)(C)C)c(=O)c1Cl`, the molecule was called inactive in assay [2], in assay [4], in [5], in [6], in [16] and in assay [7]. Further, the call in assay [8], in assay [9], in [10], in assay [17], in [11] and in [12] was inactive. Also, the call in [13], in [18] and in assay [14] was inactive.
Turning to `OCCOc1ccccc1`, the molecule was classed as inactive in [1], in [3], in assay [4], in assay [6], in assay [16] and in [7]. Further, the result in assay [8], in assay [9], in [10], in [17], in [12] and in assay [15] was inactive.
Take `COP(=S)(OC)Oc1ccc(SC)c(C)c1`: the outcome in [1], in [2], in assay [4], in [5], in assay [6] and in assay [16] was inactive. Further, the molecule was classed as inactive in assay [8], in assay [9], in [10], in assay [17], in [12] and in assay [13]. Further, the result in assay [18] was inactive.
For `CNC(=O)CSP(=S)(OC)OC`, the outcome in assay [1], in [2], in assay [4], in assay [5], in [6] and in assay [8] was inactive. The outcome in assay [9], in assay [17], in [12] and in assay [18] was inactive.
As for `CCOc1nc(NC)nc(NC(=O)NS(=O)(=O)c2ccccc2C(=O)OC)n1`, the result in assay [15] was inactive.
`COC(=O)c1ccccc1CS(=O)(=O)NC(=O)Nc1nc(OC)cc(OC)n1`: the call in assay [15] was inactive.
`O=C(O)CCCOc1ccc(Cl)cc1Cl`: the concentration at half-maximal activity (AC50) in assay [1] is 48.7 µM (active); in assay [6], 24.2 µM (active). The result in assay [2], in [4], in assay [16], in assay [7], in assay [9] and in [10] was inactive. Besides, the outcome in [17], in assay [12], in assay [13], in assay [18] and in assay [15] was inactive.
On to `CCc1ccc(C(=O)NN(C(=O)c2cc(C)cc(C)c2)C(C)(C)C)cc1`, for which the call in assay [1], in assay [2], in [4], in assay [5], in [16] and in [8] was inactive. Besides, the outcome in assay [9], in assay [10], in assay [12], in assay [13], in [18] and in assay [15] was inactive.
Regarding `COP(=O)(OC)OC=C(Cl)Cl`, the result in assay [1], in assay [2], in assay [5], in [6], in assay [16] and in assay [7] was inactive. Besides, the call in assay [8], in [9], in [10], in assay [17], in assay [12] and in assay [18] was inactive. Also, in assay [15], the call was inactive.
